Assay results from the supplement of paper PMC11732987, “Enantioselective OTUD7B fragment discovery through chemoproteomics screening and high-throughput optimisation” (Communications Chemistry, 2025).

Tests used:
Assay in all cases: log2 ratio of Biotin-Ahx-Ub-VS probe labelling (fragment/DMSO); higher = less target engagement (more negative = stronger competition), active = hit call of the paper (q ≤ 0.05, log2 ratio ≤ -1)
Details in all cases: compound concentration: 200 uM; treatment time: 3 h
[1] = molecular target: T1, USP42 (UniProt Q9H9J4)
T1 sequence (whole entry): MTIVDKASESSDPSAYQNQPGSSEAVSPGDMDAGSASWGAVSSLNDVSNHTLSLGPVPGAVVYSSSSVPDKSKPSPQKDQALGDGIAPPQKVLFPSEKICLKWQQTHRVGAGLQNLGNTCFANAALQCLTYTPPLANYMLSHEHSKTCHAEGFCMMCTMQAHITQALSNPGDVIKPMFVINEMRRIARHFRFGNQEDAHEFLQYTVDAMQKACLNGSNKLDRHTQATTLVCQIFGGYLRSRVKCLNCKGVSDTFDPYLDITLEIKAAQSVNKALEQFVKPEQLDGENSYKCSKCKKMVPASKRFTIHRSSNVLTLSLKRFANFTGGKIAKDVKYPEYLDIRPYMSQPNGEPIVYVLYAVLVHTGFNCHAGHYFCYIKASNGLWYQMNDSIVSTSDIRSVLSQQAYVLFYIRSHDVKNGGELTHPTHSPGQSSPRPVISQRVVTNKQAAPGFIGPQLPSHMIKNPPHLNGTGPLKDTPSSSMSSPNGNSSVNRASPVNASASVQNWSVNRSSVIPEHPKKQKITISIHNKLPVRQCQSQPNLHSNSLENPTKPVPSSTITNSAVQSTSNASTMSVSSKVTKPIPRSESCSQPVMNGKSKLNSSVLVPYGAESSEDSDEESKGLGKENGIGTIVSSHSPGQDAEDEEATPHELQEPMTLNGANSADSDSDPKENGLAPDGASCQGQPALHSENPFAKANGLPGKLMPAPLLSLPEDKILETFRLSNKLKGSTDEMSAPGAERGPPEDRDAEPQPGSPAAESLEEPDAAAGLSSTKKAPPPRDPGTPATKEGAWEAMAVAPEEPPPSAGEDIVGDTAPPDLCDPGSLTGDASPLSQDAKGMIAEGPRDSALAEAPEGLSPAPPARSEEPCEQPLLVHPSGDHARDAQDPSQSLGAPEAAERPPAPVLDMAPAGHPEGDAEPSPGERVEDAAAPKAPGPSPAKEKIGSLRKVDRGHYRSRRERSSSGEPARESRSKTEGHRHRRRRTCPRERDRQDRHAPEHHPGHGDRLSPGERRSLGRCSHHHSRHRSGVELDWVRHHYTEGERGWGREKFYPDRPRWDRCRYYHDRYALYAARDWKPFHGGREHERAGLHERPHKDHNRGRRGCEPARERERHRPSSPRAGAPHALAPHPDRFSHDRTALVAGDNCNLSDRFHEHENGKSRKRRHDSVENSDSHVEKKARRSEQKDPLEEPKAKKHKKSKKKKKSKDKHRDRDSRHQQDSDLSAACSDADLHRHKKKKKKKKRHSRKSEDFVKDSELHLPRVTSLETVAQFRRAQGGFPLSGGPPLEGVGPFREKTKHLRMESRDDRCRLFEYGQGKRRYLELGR
In short: (§1)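 HEK293T lysate, 495 µg per sample in Tris/CHAPS/IGEPAL buffer with protease inhibitors, was treated in triplicate with fragment at 200 µM or vehicle for 3 h and then with Biotin-Ahx-Ub-VS at 0.5 µM final for 1 h. Labelled DUBs were NeutrAvidin-enriched, digested with LysC and trypsin, and run by diaPASEF LC-MS/MS. Spectronaut label-free quantities were global-median-normalised, and values are average log2 fragment/vehicle ratios by unpaired t-test on proteins with ≥2 unique peptides.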

[2] = molecular target: USP46 (UniProt P62068)
In short: as §1

[3] = molecular target: T2, USP47 (UniProt Q96K76)
T2 sequence (whole entry): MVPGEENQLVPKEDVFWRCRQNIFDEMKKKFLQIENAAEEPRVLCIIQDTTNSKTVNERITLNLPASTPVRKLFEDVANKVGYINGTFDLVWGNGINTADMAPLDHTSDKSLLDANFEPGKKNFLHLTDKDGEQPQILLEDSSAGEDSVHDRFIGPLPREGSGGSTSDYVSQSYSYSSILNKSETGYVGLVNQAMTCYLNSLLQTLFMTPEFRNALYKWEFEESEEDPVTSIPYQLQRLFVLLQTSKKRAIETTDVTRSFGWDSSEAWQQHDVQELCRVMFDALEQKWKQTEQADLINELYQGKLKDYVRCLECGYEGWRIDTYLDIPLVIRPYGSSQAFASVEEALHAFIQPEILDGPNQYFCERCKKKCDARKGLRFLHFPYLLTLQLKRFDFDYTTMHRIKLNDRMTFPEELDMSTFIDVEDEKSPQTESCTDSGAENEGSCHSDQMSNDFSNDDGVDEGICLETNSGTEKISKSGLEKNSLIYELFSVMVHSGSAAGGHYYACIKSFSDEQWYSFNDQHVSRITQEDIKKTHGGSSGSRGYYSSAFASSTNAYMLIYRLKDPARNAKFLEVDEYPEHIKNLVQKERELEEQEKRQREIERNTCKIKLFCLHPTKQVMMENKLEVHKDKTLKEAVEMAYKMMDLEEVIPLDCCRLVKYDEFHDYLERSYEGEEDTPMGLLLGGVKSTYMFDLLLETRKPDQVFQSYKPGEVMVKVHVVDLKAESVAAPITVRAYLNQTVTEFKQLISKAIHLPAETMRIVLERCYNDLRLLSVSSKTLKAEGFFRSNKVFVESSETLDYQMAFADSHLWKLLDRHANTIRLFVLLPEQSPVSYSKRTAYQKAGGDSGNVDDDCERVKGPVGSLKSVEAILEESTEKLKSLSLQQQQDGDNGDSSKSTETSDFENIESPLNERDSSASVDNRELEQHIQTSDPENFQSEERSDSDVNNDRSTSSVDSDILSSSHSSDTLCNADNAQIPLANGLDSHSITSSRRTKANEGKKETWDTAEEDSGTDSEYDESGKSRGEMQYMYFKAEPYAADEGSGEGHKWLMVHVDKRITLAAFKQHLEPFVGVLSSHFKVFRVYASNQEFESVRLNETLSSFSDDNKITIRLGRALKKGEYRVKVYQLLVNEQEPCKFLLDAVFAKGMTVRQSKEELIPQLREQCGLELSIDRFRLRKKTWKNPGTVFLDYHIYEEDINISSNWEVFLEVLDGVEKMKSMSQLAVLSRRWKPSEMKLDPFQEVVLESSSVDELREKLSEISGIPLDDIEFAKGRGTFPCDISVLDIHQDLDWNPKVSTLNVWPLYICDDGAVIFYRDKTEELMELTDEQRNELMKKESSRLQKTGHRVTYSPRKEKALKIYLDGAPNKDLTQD
In short: as §1

[4] = molecular target: T3, USP48 (UniProt Q86UV5)
T3 sequence (whole entry): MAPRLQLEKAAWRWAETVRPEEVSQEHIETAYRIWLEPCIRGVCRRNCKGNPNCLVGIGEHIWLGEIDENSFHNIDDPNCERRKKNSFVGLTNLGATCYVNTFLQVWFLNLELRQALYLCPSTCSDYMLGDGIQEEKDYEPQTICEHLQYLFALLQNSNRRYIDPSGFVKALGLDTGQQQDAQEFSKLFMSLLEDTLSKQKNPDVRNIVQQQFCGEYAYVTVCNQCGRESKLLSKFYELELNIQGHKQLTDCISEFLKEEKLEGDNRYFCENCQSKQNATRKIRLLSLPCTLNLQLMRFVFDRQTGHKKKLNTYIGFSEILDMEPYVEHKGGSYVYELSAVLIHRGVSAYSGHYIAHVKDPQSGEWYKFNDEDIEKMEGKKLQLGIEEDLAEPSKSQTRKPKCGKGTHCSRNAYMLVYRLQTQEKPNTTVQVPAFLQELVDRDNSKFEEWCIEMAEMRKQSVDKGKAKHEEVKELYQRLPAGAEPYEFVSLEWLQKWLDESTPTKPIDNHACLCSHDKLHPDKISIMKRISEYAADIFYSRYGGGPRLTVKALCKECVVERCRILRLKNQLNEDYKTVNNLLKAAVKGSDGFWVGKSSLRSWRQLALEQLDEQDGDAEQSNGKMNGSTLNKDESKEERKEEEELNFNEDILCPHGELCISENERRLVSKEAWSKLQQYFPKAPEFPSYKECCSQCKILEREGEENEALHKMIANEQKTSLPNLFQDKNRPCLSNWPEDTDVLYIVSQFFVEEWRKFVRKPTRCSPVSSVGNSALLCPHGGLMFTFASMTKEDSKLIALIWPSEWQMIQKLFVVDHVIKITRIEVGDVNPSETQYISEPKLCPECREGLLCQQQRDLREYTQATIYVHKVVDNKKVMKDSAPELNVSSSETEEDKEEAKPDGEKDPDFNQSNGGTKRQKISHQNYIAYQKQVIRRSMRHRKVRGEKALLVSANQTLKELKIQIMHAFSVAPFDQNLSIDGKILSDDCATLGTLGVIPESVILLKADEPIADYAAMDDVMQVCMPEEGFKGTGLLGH
In short: as §1

[5] = molecular target: T4, USP5 (UniProt P45974)
T4 sequence (whole entry): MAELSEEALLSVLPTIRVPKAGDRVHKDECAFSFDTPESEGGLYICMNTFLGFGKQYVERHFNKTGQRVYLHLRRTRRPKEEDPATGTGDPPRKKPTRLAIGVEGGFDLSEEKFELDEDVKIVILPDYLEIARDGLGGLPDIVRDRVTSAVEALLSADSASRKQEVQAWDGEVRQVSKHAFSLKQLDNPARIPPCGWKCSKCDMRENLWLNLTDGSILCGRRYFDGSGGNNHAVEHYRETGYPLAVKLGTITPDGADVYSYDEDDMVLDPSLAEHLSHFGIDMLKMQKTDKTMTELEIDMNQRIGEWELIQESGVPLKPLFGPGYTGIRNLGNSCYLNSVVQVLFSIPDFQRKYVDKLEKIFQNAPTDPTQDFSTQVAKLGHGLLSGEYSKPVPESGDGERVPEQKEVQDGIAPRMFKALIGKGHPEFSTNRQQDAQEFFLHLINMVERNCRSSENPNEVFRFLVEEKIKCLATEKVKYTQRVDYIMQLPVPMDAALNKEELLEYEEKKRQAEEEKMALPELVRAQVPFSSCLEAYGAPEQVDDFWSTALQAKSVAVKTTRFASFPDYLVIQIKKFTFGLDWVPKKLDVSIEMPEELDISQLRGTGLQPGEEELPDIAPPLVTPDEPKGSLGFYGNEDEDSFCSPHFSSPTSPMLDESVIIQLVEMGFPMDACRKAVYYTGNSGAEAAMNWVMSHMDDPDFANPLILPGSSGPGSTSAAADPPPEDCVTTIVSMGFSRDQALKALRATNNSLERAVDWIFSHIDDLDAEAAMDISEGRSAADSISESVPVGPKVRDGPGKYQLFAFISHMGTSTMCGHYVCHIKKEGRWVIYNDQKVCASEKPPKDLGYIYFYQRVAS
In short: as §1

[6] = molecular target: USP54 (UniProt Q70EL1)
In short: as §1

[7] = molecular target: USP7 (UniProt Q93009)
In short: as §1

[8] = molecular target: T5, USP8 (UniProt P40818)
T5 sequence (whole entry): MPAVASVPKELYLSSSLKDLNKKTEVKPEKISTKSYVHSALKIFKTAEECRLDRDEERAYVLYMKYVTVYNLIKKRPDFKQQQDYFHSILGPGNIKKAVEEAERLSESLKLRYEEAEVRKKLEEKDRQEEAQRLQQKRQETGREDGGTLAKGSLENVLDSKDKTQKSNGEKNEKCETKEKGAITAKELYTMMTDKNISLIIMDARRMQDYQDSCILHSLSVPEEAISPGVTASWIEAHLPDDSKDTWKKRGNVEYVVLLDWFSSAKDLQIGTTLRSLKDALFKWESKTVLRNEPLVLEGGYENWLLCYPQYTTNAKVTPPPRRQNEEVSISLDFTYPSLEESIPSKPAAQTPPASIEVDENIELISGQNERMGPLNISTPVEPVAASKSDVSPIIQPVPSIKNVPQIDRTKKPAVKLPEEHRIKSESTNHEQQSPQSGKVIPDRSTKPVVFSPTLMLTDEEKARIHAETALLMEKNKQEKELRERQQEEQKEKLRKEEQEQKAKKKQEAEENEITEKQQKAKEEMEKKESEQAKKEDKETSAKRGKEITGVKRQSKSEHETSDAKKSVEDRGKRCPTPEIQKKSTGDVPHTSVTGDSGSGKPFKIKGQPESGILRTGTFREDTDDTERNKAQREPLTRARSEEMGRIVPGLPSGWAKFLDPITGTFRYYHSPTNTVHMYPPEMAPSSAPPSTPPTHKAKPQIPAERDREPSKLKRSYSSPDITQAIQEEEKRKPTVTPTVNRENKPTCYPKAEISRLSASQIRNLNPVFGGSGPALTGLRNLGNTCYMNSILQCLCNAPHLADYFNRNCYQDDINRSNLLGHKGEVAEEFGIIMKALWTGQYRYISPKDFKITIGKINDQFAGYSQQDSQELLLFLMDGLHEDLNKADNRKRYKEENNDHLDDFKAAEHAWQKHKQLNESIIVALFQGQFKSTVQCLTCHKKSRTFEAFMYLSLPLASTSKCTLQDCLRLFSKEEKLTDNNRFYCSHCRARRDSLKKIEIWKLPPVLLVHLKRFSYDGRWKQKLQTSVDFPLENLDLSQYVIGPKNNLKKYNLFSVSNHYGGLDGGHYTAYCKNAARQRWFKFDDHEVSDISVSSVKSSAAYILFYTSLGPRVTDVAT
In short: as §1

Measured: log2 ratio of Biotin-Ahx-Ub-VS probe labelling

Chain of USP54 (Q70EL1 whole entry): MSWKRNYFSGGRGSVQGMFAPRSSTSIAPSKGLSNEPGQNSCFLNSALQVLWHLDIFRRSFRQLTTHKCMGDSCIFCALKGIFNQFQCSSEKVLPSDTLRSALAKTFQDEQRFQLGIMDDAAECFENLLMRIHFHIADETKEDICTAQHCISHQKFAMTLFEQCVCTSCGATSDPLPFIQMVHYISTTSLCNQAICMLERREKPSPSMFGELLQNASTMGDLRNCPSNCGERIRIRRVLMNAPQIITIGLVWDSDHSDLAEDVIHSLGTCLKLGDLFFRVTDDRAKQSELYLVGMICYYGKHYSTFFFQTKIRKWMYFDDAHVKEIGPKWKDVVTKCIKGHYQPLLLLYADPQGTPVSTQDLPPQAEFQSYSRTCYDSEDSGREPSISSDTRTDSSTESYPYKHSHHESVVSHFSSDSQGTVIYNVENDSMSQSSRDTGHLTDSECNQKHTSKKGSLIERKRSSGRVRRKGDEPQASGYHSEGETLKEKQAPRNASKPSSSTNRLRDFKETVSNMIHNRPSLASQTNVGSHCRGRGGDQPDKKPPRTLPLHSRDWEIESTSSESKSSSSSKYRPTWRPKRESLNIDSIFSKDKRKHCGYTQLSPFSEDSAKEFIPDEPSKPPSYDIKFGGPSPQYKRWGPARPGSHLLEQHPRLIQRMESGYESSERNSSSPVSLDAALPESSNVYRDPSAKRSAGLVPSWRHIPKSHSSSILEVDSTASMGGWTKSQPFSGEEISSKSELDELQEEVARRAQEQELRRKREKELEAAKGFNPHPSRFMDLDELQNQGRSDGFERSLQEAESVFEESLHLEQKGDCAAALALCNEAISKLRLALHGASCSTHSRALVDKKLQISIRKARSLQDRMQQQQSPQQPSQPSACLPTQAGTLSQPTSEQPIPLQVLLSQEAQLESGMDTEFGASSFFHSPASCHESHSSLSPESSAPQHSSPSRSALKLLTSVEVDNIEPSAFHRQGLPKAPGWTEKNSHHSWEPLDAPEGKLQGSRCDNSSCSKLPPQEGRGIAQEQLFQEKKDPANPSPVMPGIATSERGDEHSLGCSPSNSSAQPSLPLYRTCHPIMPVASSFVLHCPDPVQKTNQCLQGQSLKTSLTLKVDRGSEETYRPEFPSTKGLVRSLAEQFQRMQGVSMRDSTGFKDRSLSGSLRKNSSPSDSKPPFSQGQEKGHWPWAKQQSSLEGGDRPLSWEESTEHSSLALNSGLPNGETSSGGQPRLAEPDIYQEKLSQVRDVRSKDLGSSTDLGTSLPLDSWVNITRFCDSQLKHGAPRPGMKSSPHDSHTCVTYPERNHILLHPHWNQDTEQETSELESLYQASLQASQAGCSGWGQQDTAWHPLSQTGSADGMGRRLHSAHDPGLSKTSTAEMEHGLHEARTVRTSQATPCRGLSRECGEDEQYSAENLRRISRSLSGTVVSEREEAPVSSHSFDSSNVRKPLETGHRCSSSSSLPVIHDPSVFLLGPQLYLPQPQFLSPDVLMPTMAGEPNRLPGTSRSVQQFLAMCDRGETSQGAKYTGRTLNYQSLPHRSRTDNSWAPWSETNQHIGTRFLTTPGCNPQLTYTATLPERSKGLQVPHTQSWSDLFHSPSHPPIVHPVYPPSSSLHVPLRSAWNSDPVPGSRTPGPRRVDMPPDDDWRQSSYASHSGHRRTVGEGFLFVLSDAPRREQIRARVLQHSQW
Chain of USP7 (Q93009 whole entry, looked up): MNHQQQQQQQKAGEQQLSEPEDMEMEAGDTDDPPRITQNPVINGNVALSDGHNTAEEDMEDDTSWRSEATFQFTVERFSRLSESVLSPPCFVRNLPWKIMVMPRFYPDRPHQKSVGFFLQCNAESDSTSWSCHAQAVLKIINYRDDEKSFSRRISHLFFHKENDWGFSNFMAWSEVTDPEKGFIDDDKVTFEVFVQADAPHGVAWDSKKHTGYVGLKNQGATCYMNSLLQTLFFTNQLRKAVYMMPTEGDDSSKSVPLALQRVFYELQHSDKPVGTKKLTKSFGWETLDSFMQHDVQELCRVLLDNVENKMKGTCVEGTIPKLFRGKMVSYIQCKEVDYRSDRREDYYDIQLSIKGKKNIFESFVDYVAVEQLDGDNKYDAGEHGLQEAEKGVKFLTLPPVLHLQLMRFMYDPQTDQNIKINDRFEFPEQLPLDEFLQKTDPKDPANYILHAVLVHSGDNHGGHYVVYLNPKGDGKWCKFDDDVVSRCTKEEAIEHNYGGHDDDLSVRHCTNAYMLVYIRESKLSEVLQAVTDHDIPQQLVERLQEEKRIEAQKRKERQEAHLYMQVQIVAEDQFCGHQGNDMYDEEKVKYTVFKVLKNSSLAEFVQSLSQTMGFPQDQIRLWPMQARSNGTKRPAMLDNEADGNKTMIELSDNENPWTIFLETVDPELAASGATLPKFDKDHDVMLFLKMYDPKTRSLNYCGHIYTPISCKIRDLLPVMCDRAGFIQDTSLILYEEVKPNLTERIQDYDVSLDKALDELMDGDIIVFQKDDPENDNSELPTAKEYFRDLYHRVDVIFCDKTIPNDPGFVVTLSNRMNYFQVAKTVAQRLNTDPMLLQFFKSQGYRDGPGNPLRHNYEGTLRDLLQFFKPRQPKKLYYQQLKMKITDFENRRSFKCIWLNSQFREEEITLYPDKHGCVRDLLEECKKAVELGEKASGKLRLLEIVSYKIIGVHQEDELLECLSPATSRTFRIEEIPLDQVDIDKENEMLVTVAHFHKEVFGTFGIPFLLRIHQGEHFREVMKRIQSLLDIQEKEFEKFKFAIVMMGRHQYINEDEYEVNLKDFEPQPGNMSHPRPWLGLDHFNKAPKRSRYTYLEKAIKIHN
Chain of USP46 (P62068 whole entry): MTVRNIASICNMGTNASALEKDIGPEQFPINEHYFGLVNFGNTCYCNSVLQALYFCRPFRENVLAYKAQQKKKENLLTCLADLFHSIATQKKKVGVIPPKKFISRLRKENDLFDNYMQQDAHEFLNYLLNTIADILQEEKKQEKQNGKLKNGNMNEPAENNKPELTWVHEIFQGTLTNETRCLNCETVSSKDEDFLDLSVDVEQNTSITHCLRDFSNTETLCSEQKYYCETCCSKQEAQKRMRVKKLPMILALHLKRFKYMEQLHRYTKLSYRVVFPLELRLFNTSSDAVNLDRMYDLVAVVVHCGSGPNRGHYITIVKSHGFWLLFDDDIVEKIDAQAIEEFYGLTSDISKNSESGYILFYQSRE

COc1cccc(CN(C)C(=O)CCl)c1
active: [7] -1.43
inactive: [1] -0.309 | [2] -0.0667 | [3] -0.35 | [4] -0.935 | [5] 0.462 | [6] 0.00406 | [8] 0.148
